# About 8,200 (3.7%) of roughly 220,000 compounds were called active.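 The calls were made as follows: active = compounds that reduced the stress-induced luciferase reporter signal by more than about 70% of percent inhibition (limit read from the data); inactive = the rest.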 Only a selection was taken, and actives are over-represented in it overall.
# Experiment: inhibitors of CHOP promoter induction, primary screen, cell-based, unfolded protein response, luciferase reporter (AID 2732);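 also: 0% = tunicamycin plus vehicle and 100% = wells without tunicamycin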
# Settings: CHO-K1 CHOP-promoter luciferase, tunicamycin-induced, 15-18 h; at 10 µM; active compounds read high
row,Structure (SMILES),inhibition
1,CCOC(=O)N1CCN(C(=O)C2CCN(Cc3ccc(OC)cc3OC)CC2)CC1,18.3% (inactive)
2,CCOC(=O)C1CCN(c2c(Nc3cc(C)cc(C)c3)c(=O)c2=O)CC1,4.73% (inactive)
3,Nn1c(SCc2ccccc2)nnc1C1CCCCC1,-9.53% (inactive)
4,O=C(O)COCC(=O)NCc1csc2ccc(Cl)cc12,1.58% (inactive)
5,CCCCCOc1ccc(/C=C/C(=O)NCCc2nc3ccccc3[nH]2)cc1OC,70.7% (active)
6,COc1ccc2c(CC(=O)OCC(=O)NC(N)=O)coc2c1,8.09% (inactive)
7,CCN(CC)C(=O)c1sc(NC(=O)c2ccco2)c(C#N)c1C,-5.34% (inactive)
8,CCOC(=O)C1=C(CN2CCCCCC2)NC(=O)NC1c1cccc([N+](=O)[O-])c1 (configuration not stated),-12.3% (inactive)
9,Clc1ccc(C[n+]2cc(-c3ccccc3)n3c2CCC3)cc1,9.23% (inactive)
10,Cc1ccc(CSc2nnc(-c3cnccn3)n2C)cc1,-17.8% (inactive)
11,COc1ccc2nc(NC(=O)NC3CCCCC3)sc2c1,26.1% (inactive)
12,CSc1ccccc1NC(=O)CN(C)CC(=O)Nc1ccc(Cl)cc1[N+](=O)[O-],18.7% (inactive)
13,COCCNC(=O)CCCn1c(=O)c2ccccc2n(Cc2cccc([N+](=O)[O-])c2)c1=O,-6.2% (inactive)
14,CCNC(=O)CCc1nc(-c2ccc(C(C)(C)C)cc2)no1,91% (active)
15,COCCN(CCOC)S(=O)(=O)c1ccc(C(=O)Nc2nc3c(s2)CCc2ccccc2-3)cc1,82.3% (active)
16,Oc1c(Br)cc(/C=N/NC(=S)NCC2CCCO2)cc1Br (configuration not stated),22.4% (inactive)
17,CNC1(c2nnnn2-c2c(C)cccc2C)CCOC(C)(C)C1 (configuration not stated),1.67% (inactive)
18,O=C(COc1ccccc1)NCCc1nc2ccccc2[nH]1,-0.39% (inactive)
19,O=C1N/C(=N\N=C\c2ccco2)SC1Cc1ccc(F)cc1 (configuration not stated),2.81% (inactive)
20,Cc1ccccc1NC(=O)CNc1ccccc1N1CCCCC1,89.1% (active)
21,c1ccc(-c2ccnc3nc(-n4cccc4)nn23)cc1,7.91% (inactive)
22,Cc1ccc(-c2csc(NC(=O)Cn3[nH]c(=O)c4ccccc4c3=O)n2)cc1,80% (active)
23,Cc1nc(CNS(=O)(=O)c2cc([N+](=O)[O-])ccc2C)cs1,24.2% (inactive)
24,[O-][N+]12CCCCC1CCCC2CO (configuration not stated),-6.34% (inactive)

row,Structure (SMILES),inhibition
1,COC(=O)c1ccc(Oc2nc(NC(C)C)nc(SC)n2)cc1,20.5% (inactive)
2,CCN(CC)S(=O)(=O)c1ccc(C)c(NC(=O)COc2ccc(Br)cc2Cl)c1,88% (active)
3,Nc1ccc2nn(-c3ccc(Cl)cc3)nc2c1,30.4% (inactive)
4,CC(C)CCNC(=O)C1CCC(CNc2c(N3CCC(C)CC3)c(=O)c2=O)CC1 (configuration not stated),1.09% (inactive)
5,Cc1ccccc1-c1n[nH]c(=S)n1C,-13.1% (inactive)
6,C=CCn1c(Oc2ccc(C(=O)OC)cc2)nc2c1c(=O)n(C)c(=O)n2C,3.03% (inactive)
7,Cc1nc(N)sc1N=Nc1c(C)n(C)n(-c2ccccc2)c1=O,4.59% (inactive)
8,COC(=O)c1sccc1NC(=S)Nc1ccc(C)cc1,10.2% (inactive)
9,Cc1c(NC(=O)C(=O)N/N=C/c2cccs2)c(=O)n(-c2ccccc2)n1C,9.69% (inactive)
10,CC(=O)NC(C)c1nc2ccccc2n1Cc1ccccc1F (configuration not stated),-2.56% (inactive)
11,Brc1ccc2c(c1)[C@H]1OCC[C@H]1[C@@H](c1cccs1)N2,39.4% (inactive)
12,CO/N=C/CC(=O)c1ccc(OC)cc1,-19.6% (inactive)
13,CC1=C(C)CC2C(=O)N(c3cccc4ccccc34)C(=O)C2C1 (configuration not stated),19.9% (inactive)
14,C1=C(CCNc2ncnc3c2cnn3-c2ccccc2)CCCC1,88% (active)
15,N/C(=N\OC(=O)CCCC(=O)O)c1ncc(C(F)(F)F)cc1Cl,6.09% (inactive)
16,NC1=NC[C@@H](Cc2ccc(O)cc2)N1CC1CCCCC1,-9.28% (inactive)
17,COc1cc(C(=O)N[C@@H](C)C(=O)NCc2ccco2)cc(OC)c1OC,0.36% (inactive)
18,Nc1ccccc1SC(C[N+](=O)[O-])c1ccccc1 (configuration not stated),46.3% (inactive)
19,O=S(=O)(Cc1noc(-c2ccc(OC(F)(F)F)cc2)n1)c1ccc(F)cc1,-5.94% (inactive)
20,COP1(=O)C[C@@H](O)[C@@H](O)[C@@H](COCc2ccccc2)O1 (some centres not stated),-7.84% (inactive)
21,Cc1cc(C)cc(NS(=O)(=O)c2ccc(Oc3ncc(C(F)(F)F)cc3Cl)cc2)c1,90.3% (active)
22,COc1cc(C2C(C#N)=C(C)NC3=C2C(=O)CC(C)(C)C3)ccc1O (configuration not stated),49.1% (inactive)
23,O=C(O)C#Cc1cccc2ccccc12,-1.61% (inactive)

# — PubChem BioAssay AID2732 (Emory University Molecular Libraries Screening Center, 2010)
